From PubChem BioAssay (EPA / NIEHS)
Calls of active or inactive are those of the source. Rule for the calls: active = hit-call score of the fitted dose curve at least 0.9, where 1 is the maximum; inactive = score below 0.9.

How the values were obtained:
[1] = molecular target: Transcription factor E2F1 (Homo sapiens) (UniProt Q01094); assay: ATG_E2F_CIS: Attagene CIS-FACTORIAL HepG2 Assay for human E2F Transcription Factor 1 (AID 2282935); conditions: HepG2 Attagene cis-reporter, E2F reporter RNA transcripts; actives raise or lower the signal
Outline: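 Total RNA from 24 h-treated, reporter-transfected HepG2 cells undergoes DNase I treatment, oligo(dT) reverse transcription, PCR and 6-FAM primer extension before capillary electrophoresis.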

[2] = ATG_E_Box_CIS: Attagene CIS-FACTORIAL HepG2 Assay for human Enhancer Box (E-box) (AID 2282936); conditions: HepG2 E-box cis-reporter transcription, actives raise or lower the signal
Outline: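 DMSO served as negative control and baseline for bidirectional fitting. Human hepatoma HepG2 cells, transiently transfected with cis-reporter constructs, were dosed 24 h; reporter mRNA read by RT-PCR and capillary electrophoresis.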

[3] = ATG_M_61_CIS: Attagene CIS-FACTORIAL HepG2 Assay for M61 Transcription Factor (Internal Marker) (AID 2282937); conditions: HepG2 Attagene CIS-FACTORIAL M61 internal marker reporter; actives raise or lower the signal
Outline: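 Endogenous transcription factor activity in HepG2 is read through transiently transfected cis-element reporter units. After 24 h dosing, RNA undergoes reverse transcription, PCR and primer extension with 6-FAM before capillary electrophoresis; DMSO-referenced bidirectional fit.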

[4] = ATG_EGR_CIS: Attagene CIS-FACTORIAL HepG2 Assay for human Early Growth Response 1 (EGR1) (AID 2282938); conditions: HepG2 Attagene CIS-FACTORIAL EGR reporter mRNA; actives raise or lower the signal
Outline: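 Activity is taken as induction or loss of reporter mRNA versus DMSO, fitted bidirectionally. Transcripts from cis-regulated reporter units in transiently transfected HepG2 were measured after 24 h by RT-PCR with capillary electrophoresis.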

[5] = ATG_M_19_CIS: Attagene CIS-FACTORIAL HepG2 Assay for M19 Transcription Factor (Internal Marker) (AID 2282939); conditions: HepG2 Attagene CIS-FACTORIAL M19 internal marker reporter; actives raise or lower the signal
Outline: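 Background-control endpoint from a multiplexed HepG2 reporter panel. Cells carrying cis-regulated reporter constructs are treated 24 h, then reporter transcripts are amplified, fluorescently labelled and sized by capillary electrophoresis. DMSO defines baseline.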

[6] = ATG_ERE_CIS: Attagene CIS-FACTORIAL HepG2 Assay for Estrogen Response Element (ERE) (AID 2282940); conditions: HepG2 ERE cis-reporter, Attagene RNA transcript; actives raise or lower the signal
Outline: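 Cells used were human hepatoma HepG2, transfected with multiple reporter transcription units under cis-regulatory promoters. Reporter mRNA, read 24 h post-dosing via fluorescent RT-PCR products on capillary electrophoresis, was fitted bidirectionally relative to DMSO.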

[7] = ATG_Ets_CIS: Attagene CIS-FACTORIAL HepG2 Assay for human Erythroblast Transformation Specific (ETS) (AID 2282941); conditions: HepG2 ETS cis-reporter transcription, actives raise or lower the signal
Outline: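 HepG2 cells transfected with multiple cis-regulated reporter units measuring endogenous ETS-driven transcription, 24 h after dosing. Reporter mRNA quantified by RT-PCR with capillary electrophoresis; bidirectional fit relative to DMSO.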

[8] = molecular target: Hepatocyte nuclear factor 3-beta (Homo sapiens) (UniProt Q9Y261); assay: ATG_FoxA2_CIS: Attagene CIS-FACTORIAL HepG2 Assay for human Forkhead box A2 (FOXA2) (AID 2282942); conditions: HepG2 cis-reporter transcription factor activity, 24 h; actives raise or lower the signal
Outline: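 Reporter transcript induction is measured by fluorescence after capillary electrophoresis of RT-PCR products from HepG2 cells exposed 24 h. Cis-regulated reporter units report endogenous factor activity; curves fitted both directions against DMSO.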

[9] = ATG_FoxO_CIS: Attagene CIS-FACTORIAL HepG2 Assay for human Forkhead box O (FoxO) (AID 2282943); conditions: HepG2 Attagene cis-reporter, FoxO element, mRNA; actives raise or lower the signal
Outline: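 Human hepatoma HepG2 cells carry transiently introduced reporter transcription units controlled by cis promoter elements. Chemical treatment lasted 24 h, and mRNA signal was compared with DMSO.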

[10] = ATG_GATA_CIS: Attagene CIS-FACTORIAL HepG2 Assay for human GATA Binding Protein (AID 2282944); conditions: HepG2 GATA cis-element reporter, Attagene multiplex mRNA; actives raise or lower the signal
Outline: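 Endogenous transcription factor activity was captured through cis-promoter-driven reporters in transfected HepG2 cells. After 24 h exposure, reporter transcripts were quantified by RT-PCR with fluorescent capillary electrophoresis, and responses fitted both directions against DMSO.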

[11] = ATG_GLI_CIS: Attagene CIS-FACTORIAL HepG2 Assay for human Zinc Finger Protein GLI1 (AID 2282945); conditions: HepG2, Attagene cis-factorial reporter mRNA, GLI element; actives raise or lower the signal
Outline: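 Bidirectional curve fits relative to DMSO, using reporter mRNA levels from RT-PCR plus capillary electrophoresis. Cells were HepG2 transiently carrying cis-regulated reporter constructs, harvested 24 h after dosing.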

[12] = ATG_GRE_CIS: Attagene CIS-FACTORIAL HepG2 Assay for human Glucocorticoid Response Elements (GRE) (AID 2282947); conditions: HepG2 GRE cis-reporter, Attagene multiplex mRNA; actives raise or lower the signal
Outline: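 Assay uses human hepatoma HepG2 cells transfected with cis-promoter reporter units, exposed 24 h. mRNA from reporters detected by RT-PCR plus capillary electrophoresis; DMSO serves as negative control and baseline.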

[13] = ATG_ISRE_CIS: Attagene CIS-FACTORIAL HepG2 Assay for human Interferon Regulatory Factor 1 (IRF1) binding to an Interferon-Stimulated Response Element (ISRE) (AID 2282948); conditions: HepG2 ISRE cis-reporter (Attagene), mRNA transcription readout; actives raise or lower the signal
Outline: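 Transiently transfected HepG2 cells carrying cis-element reporter units, dosed 24 hours. Reporter mRNA quantified by RT-PCR, fluorescent primer extension, HpaI digestion and capillary electrophoresis. Bidirectional fitting relative to DMSO.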

[14] = ATG_M_32_CIS: Attagene CIS-FACTORIAL HepG2 Assay for M32 Transcription Factor (Internal Marker) (AID 2282949); conditions: HepG2 Attagene cis-factorial M32 reporter, mRNA; actives raise or lower the signal;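 note: background control marker of the multiplexed CIS panel rather than a real target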
Outline: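 Internal background marker read-out: RT-PCR/capillary electrophoresis fluorescence of reporter transcripts from transiently transfected HepG2 cells after 24 h chemical exposure. Activity fitted bidirectionally relative to DMSO negative control.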

[15] = ATG_M_06_CIS: Attagene CIS-FACTORIAL HepG2 Assay for M06 Transcription Factor (Internal Marker) (AID 2282950); conditions: HepG2 Attagene CIS-FACTORIAL M06 internal marker reporter; actives raise or lower the signal
Outline: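 Steps: transfect HepG2 with multiplexed cis-element reporter constructs; dose chemical 24 h; extract RNA with DNase treatment; reverse-transcribe, PCR-amplify, 6-FAM label, HpaI digest; separate fragments by capillary electrophoresis. Activity fitted both directions versus DMSO.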

[16] = molecular target: Hypoxia-inducible factor 1-alpha (Homo sapiens) (UniProt Q16665); assay: ATG_HIF1a_CIS: Attagene CIS-FACTORIAL HepG2 Assay for human Hypoxia Inducible Factor 1 (HIF1A) (AID 2282951); conditions: HepG2 Attagene cis-factorial HIF1a reporter transcription; actives raise or lower the signal
Outline: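 Fluorescence intensity of capillary-separated, 6-FAM-labelled reporter amplicons gives mRNA induction in HepG2 cells carrying transfected cis-promoter reporter units; cells exposed 24 h, responses fitted up or down from DMSO.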

[17] = molecular target: Hepatocyte nuclear factor 6 (Homo sapiens) (UniProt Q9UBC0); assay: ATG_HNF6_CIS: Attagene CIS-FACTORIAL HepG2 Assay for human Hepatocyte Nuclear Factor 6 (HNF6) (AID 2282952); conditions: HepG2 Attagene cis-factorial HNF6 reporter transcription; actives raise or lower the signal
Outline: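 HepG2 cells transiently transfected with cis-element-driven multiple reporter transcription units, dosed 24 h; reporter mRNA quantified by RT-PCR, FAM primer extension, HpaI digestion and capillary electrophoresis; bidirectional fit versus DMSO baseline.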

[18] = molecular target: Heat shock factor protein 1 (Homo sapiens) (UniProt Q00613); assay: ATG_HSE_CIS: Attagene CIS-FACTORIAL HepG2 Assay for human Heat Shock Transcription Factor 1 (HSE) (AID 2282953); conditions: HepG2 HSE cis-reporter, Attagene RNA transcription; actives raise or lower the signal
Outline: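 Cells were transfected with cis-element-driven reporter constructs, dosed for 24 h, then total RNA was reverse-transcribed and reporter cDNA amplified, FAM-labelled and digested with HpaI. Fragments were resolved by capillary electrophoresis; gain or loss was fitted against DMSO.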

[19] = ATG_MRE_CIS: Attagene CIS-FACTORIAL HepG2 Assay for human Metal Responsive Element (MRE) (AID 2282954); conditions: HepG2 MRE cis-reporter transcription, Attagene multiplex; actives raise or lower the signal
Outline: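 After a 24 h chemical exposure, transiently transfected HepG2 cells yield RNA whose reporter sequences are amplified, FAM-labelled and sized by capillary electrophoresis. Curves are fitted bidirectionally relative to DMSO.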

[20] = molecular target: Bile acid receptor (Homo sapiens) (UniProt Q96RI1); assay: ATG_IR1_CIS: Attagene CIS-FACTORIAL HepG2 Assay for human Nuclear Receptor Subfamily 1 Group H Member 4 (NR1H4), IR1 submotif (AID 2282946); conditions: IR1 reporter transcription, actives raise or lower the signal
Outline: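 Cells (human HepG2) carry transiently transfected cis-promoter reporter transcription units. Compounds are incubated 24 h, total RNA is reverse-transcribed and amplified, and labelled fragments are resolved by capillary electrophoresis. Curves use DMSO as baseline.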

Measured: AC50

Heat shock factor protein 1 (Homo sapiens), sequence (Q00613 whole entry, looked up, the tested form may be a part): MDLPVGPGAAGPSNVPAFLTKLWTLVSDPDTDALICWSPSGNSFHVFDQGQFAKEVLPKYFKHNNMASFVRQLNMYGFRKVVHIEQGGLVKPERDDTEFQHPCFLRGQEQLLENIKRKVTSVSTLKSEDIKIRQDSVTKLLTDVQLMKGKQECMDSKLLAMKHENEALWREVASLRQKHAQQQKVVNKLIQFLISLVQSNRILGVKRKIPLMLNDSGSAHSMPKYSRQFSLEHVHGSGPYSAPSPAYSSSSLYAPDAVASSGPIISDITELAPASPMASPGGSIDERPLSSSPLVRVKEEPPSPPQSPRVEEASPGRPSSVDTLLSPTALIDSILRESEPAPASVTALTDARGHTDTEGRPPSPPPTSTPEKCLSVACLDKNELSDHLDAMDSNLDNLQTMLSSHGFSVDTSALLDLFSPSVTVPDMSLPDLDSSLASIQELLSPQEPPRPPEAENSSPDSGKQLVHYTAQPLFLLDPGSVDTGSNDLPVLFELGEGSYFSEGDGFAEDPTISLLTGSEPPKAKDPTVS
Transcription factor E2F1 (Homo sapiens), sequence (Q01094 whole entry, looked up): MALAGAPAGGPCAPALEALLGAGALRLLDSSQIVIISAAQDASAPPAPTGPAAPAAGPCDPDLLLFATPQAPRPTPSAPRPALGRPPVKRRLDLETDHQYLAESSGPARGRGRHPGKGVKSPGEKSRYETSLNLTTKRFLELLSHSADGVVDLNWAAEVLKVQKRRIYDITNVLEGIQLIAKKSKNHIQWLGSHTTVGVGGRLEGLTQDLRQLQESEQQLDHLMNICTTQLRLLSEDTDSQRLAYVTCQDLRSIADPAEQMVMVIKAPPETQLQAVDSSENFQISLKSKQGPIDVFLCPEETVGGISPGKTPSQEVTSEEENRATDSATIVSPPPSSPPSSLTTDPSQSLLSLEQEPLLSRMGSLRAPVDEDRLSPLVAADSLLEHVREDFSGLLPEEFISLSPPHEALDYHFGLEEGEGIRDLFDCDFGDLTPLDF
Hypoxia-inducible factor 1-alpha (Homo sapiens), sequence (Q16665 whole entry, looked up): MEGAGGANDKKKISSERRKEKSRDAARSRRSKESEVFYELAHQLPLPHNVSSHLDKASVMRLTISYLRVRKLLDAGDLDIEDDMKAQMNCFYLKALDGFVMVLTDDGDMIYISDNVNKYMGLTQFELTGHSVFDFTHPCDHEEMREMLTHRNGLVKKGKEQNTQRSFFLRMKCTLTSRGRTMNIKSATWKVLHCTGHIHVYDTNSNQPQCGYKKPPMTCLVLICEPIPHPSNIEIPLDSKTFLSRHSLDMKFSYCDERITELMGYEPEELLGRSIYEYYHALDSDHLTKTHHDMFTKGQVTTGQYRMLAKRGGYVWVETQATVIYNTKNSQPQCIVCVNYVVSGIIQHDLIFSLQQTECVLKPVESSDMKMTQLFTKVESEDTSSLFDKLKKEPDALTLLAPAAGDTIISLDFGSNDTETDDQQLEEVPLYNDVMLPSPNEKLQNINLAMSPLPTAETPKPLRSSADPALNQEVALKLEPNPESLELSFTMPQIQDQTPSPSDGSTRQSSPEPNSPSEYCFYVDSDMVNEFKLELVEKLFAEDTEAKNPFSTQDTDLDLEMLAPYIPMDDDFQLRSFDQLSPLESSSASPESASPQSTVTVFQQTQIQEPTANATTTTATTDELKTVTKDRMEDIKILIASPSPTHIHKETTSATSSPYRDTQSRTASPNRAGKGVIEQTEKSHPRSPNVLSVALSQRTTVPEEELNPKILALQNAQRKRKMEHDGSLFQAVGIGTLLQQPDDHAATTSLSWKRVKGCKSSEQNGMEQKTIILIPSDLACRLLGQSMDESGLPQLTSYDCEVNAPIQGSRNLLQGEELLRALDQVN
Hepatocyte nuclear factor 6 (Homo sapiens), sequence (Q9UBC0 whole entry, looked up): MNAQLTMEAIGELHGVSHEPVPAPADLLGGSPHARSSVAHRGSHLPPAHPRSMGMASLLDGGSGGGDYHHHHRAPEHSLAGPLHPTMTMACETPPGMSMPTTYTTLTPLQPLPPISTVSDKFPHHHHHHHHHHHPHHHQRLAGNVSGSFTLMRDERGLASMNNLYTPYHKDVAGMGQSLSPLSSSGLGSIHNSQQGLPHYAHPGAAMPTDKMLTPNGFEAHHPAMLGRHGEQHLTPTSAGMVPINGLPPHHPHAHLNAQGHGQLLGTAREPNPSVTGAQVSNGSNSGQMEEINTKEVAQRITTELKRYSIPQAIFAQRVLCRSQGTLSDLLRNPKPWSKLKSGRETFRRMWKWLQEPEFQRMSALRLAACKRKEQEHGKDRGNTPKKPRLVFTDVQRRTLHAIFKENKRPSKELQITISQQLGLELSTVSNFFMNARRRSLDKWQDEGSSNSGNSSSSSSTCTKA
Hepatocyte nuclear factor 3-beta (Homo sapiens), sequence (Q9Y261 whole entry, looked up): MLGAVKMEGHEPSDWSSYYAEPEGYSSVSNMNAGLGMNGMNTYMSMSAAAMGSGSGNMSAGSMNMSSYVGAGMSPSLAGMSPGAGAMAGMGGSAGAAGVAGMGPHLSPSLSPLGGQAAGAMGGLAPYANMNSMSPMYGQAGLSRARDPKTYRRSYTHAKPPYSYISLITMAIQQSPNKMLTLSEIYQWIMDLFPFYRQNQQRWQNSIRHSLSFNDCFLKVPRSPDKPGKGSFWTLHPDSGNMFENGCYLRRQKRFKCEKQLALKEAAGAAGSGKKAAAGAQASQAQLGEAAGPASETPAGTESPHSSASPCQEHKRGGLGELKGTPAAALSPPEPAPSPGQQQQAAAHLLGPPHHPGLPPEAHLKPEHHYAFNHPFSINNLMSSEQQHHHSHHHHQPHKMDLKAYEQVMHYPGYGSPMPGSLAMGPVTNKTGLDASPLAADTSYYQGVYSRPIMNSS
Bile acid receptor (Homo sapiens), sequence (Q96RI1 whole entry, looked up, the tested form may be a part): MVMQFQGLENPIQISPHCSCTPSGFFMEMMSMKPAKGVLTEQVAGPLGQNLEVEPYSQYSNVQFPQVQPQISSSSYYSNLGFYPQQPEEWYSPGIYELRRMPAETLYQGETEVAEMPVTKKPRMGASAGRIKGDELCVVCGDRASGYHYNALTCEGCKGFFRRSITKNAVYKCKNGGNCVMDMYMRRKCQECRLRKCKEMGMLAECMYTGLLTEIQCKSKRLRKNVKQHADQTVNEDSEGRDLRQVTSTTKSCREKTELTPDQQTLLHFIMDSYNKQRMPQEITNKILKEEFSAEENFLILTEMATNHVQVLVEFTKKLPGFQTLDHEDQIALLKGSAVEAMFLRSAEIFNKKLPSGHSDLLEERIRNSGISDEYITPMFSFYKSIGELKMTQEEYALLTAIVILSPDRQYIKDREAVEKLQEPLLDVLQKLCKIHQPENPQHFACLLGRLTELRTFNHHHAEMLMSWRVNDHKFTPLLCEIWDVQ

CCCCCCC=O
active: [6] 26.7 µM
not listed: [20]
inactive: all other assays above

O=S(=O)(O)c1ccc(N=Nc2c(O)ccc3ccccc23)cc1
active: [6] 33.5 µM | [8] 7.83 µM | [16] 3 µM
not listed: [17] | [18] | [20]
inactive: all other assays above

CCCCCCO
not listed: [20]
inactive: all other assays above

COC(Cc1ccccc1)OC
not listed: [12] | [20]
inactive: all other assays above

CCCC1CCCC(=O)O1 (stereo unspecified)
active: [6] 21.3 µM
not listed: [12] | [20]
inactive: all other assays above

CC(CC(C)C)=NO
not listed: [20]
inactive: all other assays above

CC(=O)OCCc1ccccc1
not listed: [20]
inactive: all other assays above

CC(Cl)COP(=O)(OCC(C)Cl)OCC(C)Cl (stereo unspecified)
not listed: [20]
inactive: all other assays above

C=C(C)OC(C)=O
not listed: [17] | [19] | [20]
inactive: all other assays above

CCCC(CC)c1ccccc1 (stereo unspecified)
active: [6] 45.1 µM
not listed: [12] | [18] | [20]
inactive: all other assays above

C=Cc1ccc(OC(C)=O)cc1
active: [6] 35.9 µM
not listed: [20]
inactive: all other assays above

CC1=CC(C)C(C=O)CC1 (stereo unspecified)
active: [6] 27.2 µM
not listed: [20]
inactive: all other assays above

CCCc1ccc(O)c(OC)c1
not listed: [17] | [18] | [20]
inactive: all other assays above

C=CC(C)(O)CC/C=C(\C)CC (stereo unspecified)
not listed: [18] | [20]
inactive: all other assays above

CCOC(=O)OC(=O)OCC
not listed: [11] | [17] | [18] | [19]
inactive: all other assays above
